Consider nine compounds from PubChem BioAssay (NCI).

Molecules are shown by their SMILES. This is part of a sample that, as a whole, favours compounds with a hit. Of some 83,000 tested, about 20% had one in any assay.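 Note: values are percent growth. 100 is the growth of untreated cells, values between 100 and 0 indicate rising inhibition; between -100 and 0 indicates cell death.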 Unmarked numbers belong to inactive results. Active and inactive are the calls of the source. How the source made its calls: active means growth percent below 10; inactive means the rest.

Test systems include RPMI-8226 leukemia; OVCAR-8 ovarian; OVCAR-5 ovarian; OVCAR-4 ovarian; SK-OV-3 ovarian; IGROV1 ovarian; OVCAR-3 ovarian; HS 578T breast; NCI/ADR-RES ovarian; T-47D breast; BT-549 breast; MDA-MB-435 melanoma; SW-620 colon; MCF7 breast; HCT-116 colon; HCC-2998 colon; KM12 colon.
Common to all, as to test: NCI-60 one-dose screen, 48 h (100 = growth as untreated, 0 = no growth, -100 = all killed)
Common to all, as to conditions: 10 µM unless noted

For `CCN1CCN(c2cc(-c3cn[nH]c3-c3cc(C)cc(OC)c3)nc(-c3cccnc3)n2)CC1`, the growth in the assay with RPMI-8226 leukemia is 86.2%; in the assay on OVCAR-8 ovarian, 79.6%; with OVCAR-5 ovarian, 124%; in the assay with OVCAR-4 ovarian it was 94%; with SK-OV-3 ovarian it was 116%; in the assay with IGROV1 ovarian, 84.4%. Besides, the growth in the assay with OVCAR-3 ovarian is 67.6%; in the assay with HS 578T breast, 68.8%; with NCI/ADR-RES ovarian it was 91.5%; in the assay with T-47D breast it was 83.1%; in the assay with BT-549 breast, 92.9%; in the assay with MDA-MB-435 melanoma it was 81.2%. Besides, the growth in the assay with SW-620 colon was 82.6%; in the assay with MCF7 breast, 82.6%; in the assay with HCT-116 colon it was 38.4%; with HCC-2998 colon, 91.3%; in the assay on KM12 colon, 50.6%.
As for `O=Cc1c[nH]c2ccc(NC(=O)OCc3ccccc3)cc12`, the growth in the assay with RPMI-8226 leukemia is 93%; with OVCAR-8 ovarian, 103%; with OVCAR-5 ovarian it was 97.5%; with OVCAR-4 ovarian, 104%; in the assay with SK-OV-3 ovarian, 97.6%; in the assay with IGROV1 ovarian, 32.4%. Besides, the growth was 123% in the assay on OVCAR-3 ovarian; 252% with HS 578T breast; 96.3% with NCI/ADR-RES ovarian; 84.2% in the assay on T-47D breast; 21.4% in the assay with BT-549 breast; 115% in the assay with MDA-MB-435 melanoma. The growth was 121% with SW-620 colon; 100% with MCF7 breast; 98.9% in the assay with HCT-116 colon; 96.2% with HCC-2998 colon; 123% in the assay with KM12 colon.
Take `O=C(CN1CCCCC1)Sc1nnc2sc3ccccc3n12`: the growth in the assay on RPMI-8226 leukemia was 108%; in the assay with OVCAR-8 ovarian, 98.8%; with OVCAR-5 ovarian, 144%; with OVCAR-4 ovarian it was 105%; with SK-OV-3 ovarian, 89.5%; in the assay on IGROV1 ovarian it was 121%. Also, the growth was 111% in the assay on OVCAR-3 ovarian; 110% with HS 578T breast; 100% with NCI/ADR-RES ovarian; 92.2% in the assay with T-47D breast; 104% in the assay on BT-549 breast; 111% in the assay on MDA-MB-435 melanoma. Moreover, the growth was 101% in the assay on SW-620 colon, 92.9% with MCF7 breast, 95.3% in the assay on HCT-116 colon and 116% with HCC-2998 colon.
`CCN(CC)CCNc1ccc(Cl)cc1Cl`: the growth with RPMI-8226 leukemia is 109%; with OVCAR-8 ovarian, 98.2%; with OVCAR-5 ovarian it was 124%; with OVCAR-4 ovarian it was 117%; with SK-OV-3 ovarian, 92.5%; in the assay on IGROV1 ovarian it was 110%. Besides, the growth with OVCAR-3 ovarian was 109%; in the assay on HS 578T breast it was 108%; with NCI/ADR-RES ovarian it was 103%; in the assay with T-47D breast, 98.6%; in the assay on BT-549 breast, 106%; in the assay with MDA-MB-435 melanoma, 111%. For the same compound, the growth with SW-620 colon is 104%; with MCF7 breast, 107%; with HCT-116 colon it was 96.8%; in the assay on HCC-2998 colon, 97.4%.
Consider `CC(=O)c1ccc2c3c(n(C)c2c1)CCCC3`, for which the growth is 90.2% in the assay on RPMI-8226 leukemia; 106% in the assay with OVCAR-8 ovarian; 91.7% with OVCAR-5 ovarian; 106% in the assay with OVCAR-4 ovarian; 110% with SK-OV-3 ovarian; 104% with IGROV1 ovarian. The growth was 111% in the assay on OVCAR-3 ovarian; 141% in the assay with HS 578T breast; 96.9% in the assay on NCI/ADR-RES ovarian; 109% in the assay on T-47D breast; 96.5% in the assay with BT-549 breast; 97.8% in the assay on MDA-MB-435 melanoma. Besides, the growth was 110% in the assay with SW-620 colon; 95.9% in the assay on MCF7 breast; 99.1% with HCT-116 colon; 93.7% with HCC-2998 colon; 112% with KM12 colon.
As to `COc1cc(C2=NN(C(C)=O)C(c3ccc(OC(C)=O)cc3OC(C)=O)O2)c(OC(C)=O)c2ccccc12` (stereo not drawn), the growth in the assay with RPMI-8226 leukemia is 8.23% (active); in the assay with OVCAR-8 ovarian it was 8.46% (active); in the assay with OVCAR-5 ovarian, 54%; with OVCAR-4 ovarian, 21.1%; in the assay with SK-OV-3 ovarian, 20.1%; with IGROV1 ovarian, 21.7%. The growth with OVCAR-3 ovarian was 20.5%; in the assay with HS 578T breast it was 56.7%; in the assay on NCI/ADR-RES ovarian, 11.7%; with T-47D breast, 11.3%; with BT-549 breast, 23.8%; in the assay with MDA-MB-435 melanoma it was 28.8%. Also, the growth was 30.9% in the assay on SW-620 colon, 14.1% in the assay on MCF7 breast and 14.4% in the assay with HCT-116 colon.
Take `O=c1ccn(C2CCCO2)c(=O)[nH]1` (stereo not drawn): the growth was 108% with RPMI-8226 leukemia; 102% in the assay on OVCAR-8 ovarian; 111% in the assay on OVCAR-5 ovarian; 119% in the assay on OVCAR-4 ovarian; 112% with SK-OV-3 ovarian; 114% with IGROV1 ovarian. Further, the growth is 115% in the assay with OVCAR-3 ovarian; 112% with HS 578T breast; 110% with NCI/ADR-RES ovarian; 105% in the assay on T-47D breast; 118% with BT-549 breast; 103% with MDA-MB-435 melanoma. For the same compound, the growth was 102% with SW-620 colon, 99.4% in the assay with MCF7 breast, 97.2% in the assay with HCT-116 colon and 104% in the assay with HCC-2998 colon.
Turning to `N#Cc1c(N2CCOCC2)nc2sc3cc(Cl)ccc3n2c1=N`, the growth with RPMI-8226 leukemia is 94.4%; in the assay with OVCAR-8 ovarian it was 95.7%; in the assay with OVCAR-5 ovarian, 95.2%; in the assay with OVCAR-4 ovarian, 102%; in the assay with SK-OV-3 ovarian it was 67.3%; in the assay with IGROV1 ovarian it was 67.2%. Moreover, the growth was 104% in the assay with OVCAR-3 ovarian; 66.8% with HS 578T breast; 99% in the assay on NCI/ADR-RES ovarian; 33.1% in the assay on T-47D breast; 129% in the assay on BT-549 breast; 114% in the assay on MDA-MB-435 melanoma. Further, the growth was 98.3% in the assay with SW-620 colon; 74.7% in the assay with MCF7 breast; 103% in the assay on HCT-116 colon; 122% with HCC-2998 colon; 82.3% in the assay on KM12 colon.
In the case of `COc1ccc(-c2cnnn2-c2cc(OC)c3c(c2)OCO3)cc1`, the growth in the assay with RPMI-8226 leukemia was 9.18% (active); in the assay with OVCAR-8 ovarian, 13.1%; in the assay with OVCAR-5 ovarian it was 45.1%; in the assay with OVCAR-4 ovarian, 64.7%; in the assay on SK-OV-3 ovarian, -1.59% (active); in the assay on IGROV1 ovarian, 17.9%. The growth is -37.5% (active) with OVCAR-3 ovarian; 5.54% (active) in the assay with HS 578T breast; 12.1% in the assay on NCI/ADR-RES ovarian; 50.3% in the assay on T-47D breast; 34.8% in the assay with BT-549 breast; -57.5% (active) with MDA-MB-435 melanoma. Moreover, the growth in the assay with SW-620 colon was 26.5%; in the assay with MCF7 breast, 17.8%; with HCT-116 colon, 13.6%; with HCC-2998 colon, -2.25% (active); with KM12 colon, 11.8%.
